Shown are actives, neighbours in structure and some others; about 2.5% of the full set was active somewhere.
Cruzain noTriton = cruzain (T. cruzi) inhibition without detergent | Potency, µM, for the others: max response, negative = inhibition, most hits filed as inhibitors | purified cruzain, Z-FR-AMC fluorescence, no detergent | 2.3% of 200,000 active;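 also: plate controls were enzyme without inhibitor for no effect and buffer without enzyme for full effect; nearly all actives have a fitted effect of over 40% in size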
Target sequence (P25779 123-467 limits assumed): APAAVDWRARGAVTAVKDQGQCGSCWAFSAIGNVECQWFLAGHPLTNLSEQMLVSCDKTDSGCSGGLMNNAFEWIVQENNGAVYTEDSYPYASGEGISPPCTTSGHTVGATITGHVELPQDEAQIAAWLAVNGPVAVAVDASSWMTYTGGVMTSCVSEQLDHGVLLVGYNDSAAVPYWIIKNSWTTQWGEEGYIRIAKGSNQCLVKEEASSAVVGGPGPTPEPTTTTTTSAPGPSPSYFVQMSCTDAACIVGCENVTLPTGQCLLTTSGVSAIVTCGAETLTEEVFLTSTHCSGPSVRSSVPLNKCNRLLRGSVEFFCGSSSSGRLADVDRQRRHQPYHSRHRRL
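Purified cruzain at 1.5 nM, pre-incubated 15 min with compound at room temperature in 100 mM sodium acetate pH 5.5, 5 mM DTT, 0.00005% Triton X-100. Reaction started with 2 uM Z-FR-AMC; AMC fluorescence increase over 60 s gives rate.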
Cruzain inh Det = inhibitors of Trypanosoma cruzi cruzain with detergent; Potency, µM, for the others: max response, negative = inhibition, most hits filed as inhibitors; purified cruzain, Z-FR-AMC fluorescence, 0.01% Triton; 0.43% of 200,000 active; AID 1478;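 also: plate controls were neutral wells for no effect and buffer without enzyme for full effect; nearly all actives have a fitted effect of over 40% in size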
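Enzyme 1.5 nM, Z-FR-AMC 2 uM, NaOAc 100 mM pH 5.5, DTT 5 mM, Triton X-100 0.01%; 15 min RT compound preincubation; kinetic ex360/em450, 60 s delta.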
* hit, by the source's call; ? = inconclusive. Calls follow the shape of the dose curve; as a rule, active = well fitted curve in the direction sought with a large enough effect; inconclusive = small, poorly fitted or top-dose-only effect, or another doubt; inactive = no such curve, though single readings can be large; an effect the other way counts as inactive or inconclusive. Potency is read from the fitted curve at half-maximal effect.

SMILES | Cruzain noTriton | Cruzain inh Det
N[C@@]1(C(=O)O)CO[C@H]2[C@H](C(=O)O)[C@H]21 | -3% | -2%
Cc1cccc(-n2c(O)c(C=Nc3ccc(O)cc3)c3ccccc3c2=O)n1 | ? | -11%
CC(C)c1ccccc1NC(=O)COC(=O)CCN1C(=O)/C(=C\C=C\c2ccccc2)SC1=S | 16µM* | -11%
CCOc1cc(C(=O)O)cc(Cl)c1OCC#N | 2% | 4%
O=C1N/C(=N\N=C\c2cccnc2)SC1Cc1ccc(SC(F)F)cc1 (configuration not stated) | -24% | 9%
CN(C)c1ccc(NC(=S)NC(=O)/C=C/c2ccc(Cl)cc2)cc1 | 5µM* | 5%
O=C(NC1CCCC1)c1ccc2c(c1)N(Cc1ccccc1Cl)C(=O)c1ccccc1S2 | ? | 0%
O=C(COC(=O)/C=C/c1nc2ccccc2s1)Nc1cccc(Cl)c1Cl | 10µM* | -2%
Cn1cc(/C=N/n2cnc3scc(-c4ccc(Cl)cc4)c3c2=O)c2ccccc21 | 25µM* | -4%
Cc1ccsc1/C=C1\Oc2cc(OCC(=O)c3ccccc3)ccc2C1=O | 13µM* | -5%
CCOc1ccc(CCNC(=O)CCn2c(=O)c3cccn3c3ccc(F)cc32)cc1OCC | 13% | -7%
O=C(Nc1ccc(Cl)cc1)Nc1nc(-c2sccc2Br)cs1 | 10µM* | 6%
COc1ccc(-c2oc3ncn4nc(COc5ccccc5)nc4c3c2-c2ccc(OC)cc2)cc1 | 4µM* | -10%
Cc1cc(C)nc(NC(=NCCc2c[nH]c3ccccc23)NC(=O)Nc2cccc([N+](=O)[O-])c2)n1 | 10µM* | -3%
Cn1c(N)c(N2CCCCC2)c(=O)n(CC(=O)Nc2ccc(Cl)c(Cl)c2)c1=O | -4% | -1%
Cc1ccc2sc(NNC(=O)c3cc(-c4cccs4)nc4ccccc34)nc2c1C | 10µM* | 0%
CCc1ccc(CN(Cc2ccco2)c2cnc(S(C)(=O)=O)nc2C(=O)Nc2c(C)cccc2C)cc1 | ? | -3%
CC(=O)c1ccc(NC(=O)CSc2nnc3c(n2)[nH]c2ccccc23)cc1 | ? | -12%
O=C(NCCc1ccc(Cl)cc1)c1ccc2c(c1)N(Cc1ccccc1F)C(=O)c1ccccc1S2(=O)=O | ? | 1%
O=C1NC(=O)C(=Cc2cn(CCOc3ccc4c(c3)OCO4)c3ccccc23)C(=O)N1 | ? | 0%
CCc1ccc(NC(=O)CSc2nc3c([nH]c4ccccc43)c(=O)n2-c2ccc(C)cc2)cc1 | ? | -2%
CN1CCN(c2ccc3nc(-c4ccc5nc(-c6ccc(O)cc6)[nH]c5c4)[nH]c3c2)CC1 | -2% | -8%
BrC(Br)C(Br)Br | 10% | -5%
Cc1ccc(NCc2cccn2-c2nnc(N3CCC(C(=O)NCc4ccc(OC(C)C)cc4)CC3)s2)cc1 | -13% | -4%
CCC(=O)N1CCc2cc(Br)cc(S(=O)(=O)CCC(=O)NCCc3cccc(C)c3)c21 | -12% | -3%
SMILES | Cruzain noTriton | Cruzain inh Det
CC(C)C(c1nnnn1C1CCCC1)N1CCc2ccccc21 (configuration not stated) | 2% | 0%
O=C(O)c1cc(NS(=O)(=O)c2ccc(N3CCOCC3)c([N+](=O)[O-])c2)cc(C(=O)O)c1 | -6% | -4%
Cc1c(NC(=O)CSc2ccc(Cl)cc2)cccc1-c1nc2cc(Cl)ccc2o1 | 25µM* | -1%
CCOC(=O)CC1C(=O)NCCN1C(=O)c1cc2c(=O)n3cccc(C)c3nc2s1 (configuration not stated) | 8% | -19%
CCc1nnc(NS(=O)(=O)c2ccc(NC(=S)NC(=O)c3ccc(Br)cc3)cc2)s1 | 7% | ?
O=S(=O)(c1ccccc1)N1CCN(c2nc3ccccc3s2)CC1 | -4% | 4%
CC(=O)CC(=O)Nc1ccccc1 | 1% | 6%
COC(=O)c1c(NC(=O)COC(=O)CNC(=O)C2CCCCC2)sc(C)c1C | 10µM* | 4µM*
COc1ccc(Nc2oc(-c3ccc(COc4ccc(OC)cc4)o3)nc2C#N)cc1 | -28% | -3%
COC(=O)c1ccc(CC(=O)c2nc3ccccc3s2)cc1 | 32µM* | -2%
COC(=O)c1sc(NC(=O)COc2cccc3ccccc23)nc1C | ? | 5%
COc1ccc(-n2nc(C(=O)N3CCN(c4ccccc4OC)CC3)c3c4ccccc4n(C)c3c2=O)cc1Cl | 18% | 5%
CCOc1ccc(Sc2cc(C(=O)NC(C)c3ccccc3)c3ccccc3n2)cc1 (configuration not stated) | -7% | 2%
COc1cc2c(cc1NC(=O)C(C)OC(=O)/C=C/c1ccc(OC(F)F)cc1)oc1ccccc12 (configuration not stated) | 32µM* | 0%
COc1ccc(-c2cc3nc(C)c(CCC(=O)N4CCN(c5cccc(Cl)c5)CC4)c(C)n3n2)c(OC)c1 | 29% | -5%
Cc1c(C)c(C)c(CC2(C)CSC2)c(CC2(C)CSC2)c1C | -3% | -7%
c1ncc(-c2ccoc2)c(NC2CC2)n1 | -6% | 2%
C#CCn1cc(/C=N/NC(=O)c2cc3ccccc3o2)c2ccccc21 | -17% | -11%
Cc1cc(C(=O)CN2C(=O)NC3(CCCCC3C)C2=O)c(C)n1Cc1cccs1 (configuration not stated) | 32µM* | -4%
CC(C)(C)C(=O)Nc1ccc(Oc2ccc3c(c2)C(=O)N(c2ccc(O)cc2)C3=O)cc1 | -11% | 0%
COc1ccc(CCNc2nc3ccccc3n3nnnc23)cc1OC | 0% | 0%
Cc1ccc(-n2nnnc2CNC(=O)c2ccc(F)cc2)cc1C | -2% | 4%
N#C/C(=C\c1ccc(Oc2ccc(C(F)(F)F)cc2[N+](=O)[O-])cc1)c1nc2ccccc2[nH]1 | ? | 2%
CC(C)(C)c1ccc(S(=O)(=O)/C=C\C#N)cc1 | 24% | -8%
COc1cccc(NC(=O)CCN2CCN(CCO)CC2)c1 | 7% | 0%
SMILES | Cruzain noTriton | Cruzain inh Det
NC(N)=NCCN=C(N)N | 8% | 1%
CCOc1ccc(OCC)c(NC(=O)CCC(=O)N2CCOc3ccccc32)c1 | 16% | 1%
CCOc1cc(/C=N/N=C(\N)c2nonc2N)cc(Br)c1OCc1cccc2ccccc12 | 6.3µM* | 4%
Cc1ccc2nc(N3C(=O)C(O)=C(C(=O)c4cc5ccccc5o4)C3c3cccs3)sc2c1 (configuration not stated) | 9% | 16µM*
C=CCSc1nc2sc(-c3ccccc3)cc2c(=O)n1N | 32µM* | -5%
COc1ccc(/C=N/NC(=S)Nc2ccccc2)cc1COc1ccc(F)cc1F | 7.9µM* | -5%
COc1ccc(CNC(=O)CSc2nnc(C)c3c(C)n(-c4ccccc4)nc23)c(OC)c1 | 7% | -7%
CN(C)[C@@H]1C(=O)C(C(N)=O)=C(O)[C@]2(O)C(=O)C3=C(O)c4c(O)cccc4[C@](C)(O)[C@H]3C[C@@H]12 | -3% | -9%
CCOC(=O)c1c(C)[nH]c(C(=O)COC(=O)CCS(=O)(=O)c2ccc(C)cc2)c1C | 1% | ?
CCOC(=O)c1c(-c2ccc(C)o2)csc1NC(=O)CSc1nnc(C)s1 | ? | -7%
CCCOc1ccc(-c2nc(C#N)c(N3CCN(C)CC3)o2)cc1 | -9% | 1%
O=S(=O)(Nc1nc2ccccc2nc1Nc1ccc2c(c1)OCO2)c1ccccc1 | ? | -3%
O=C(CSc1nnnn1-c1ccccc1)Nc1ncc(Cc2ccccc2Cl)s1 | 11% | -1%
O=C(Nc1ccc(-c2cn3ccccc3n2)cc1)c1ccc(Cl)cc1 | 13µM* | -3%
Cc1ccccc1NC(=O)Cn1nnc(S(=O)(=O)c2ccc(C(C)(C)C)cc2)c1N | 7.9µM* | -11%
COC(=O)c1cccc(C23CC4(C2)[C@H](CN(Cc2ccc(-c5ccccc5)cc2)[C@@H]4c2ccccc2)C3c2ccc(Cl)nc2)c1 (some centres not stated) | 7.9µM* | 2%

Screening data from PubChem.
